For 104 compounds, inhibition results are on record in PubChem BioAssay AID862 (The Scripps Research Institute Molecular Screening Center, 2007).

Out of some 190,000 compounds screened, about 1,700 (0.89%) were called active. The list comes from a sample in which actives are over-represented; it also holds similar structures and randomly drawn compounds. Values without a mark were called inactive.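 How the source made its calls: active means inhibition above the mean inhibition across all screened compounds plus 3 SD (cut at about 44% in these data); inactive means the rest.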

This assay can be described thus: IL-6 driven STAT3 reporter inhibitors, primary screen, U3A cells, luciferase, luminescence, MLSCN library (AID 862).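 Further: 0% = DMSO only wells and 100% = 100 µM nifuroxazide control wells.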 The conditions noted are these: IL-6 STAT3-luciferase reporter, at 5.5 µM, hits give high values, host cell line lacks STAT1. (In general: Reporter assays use an easily measured gene product as a stand-in for the process of interest.)
In the case of `CCOC(=O)CNC(=O)CSc1ccc2nnc(-c3cccnc3)n2n1`, the inhibition (in general, the change of the read-out against control, counted positive when it falls) was -10.3%. Turning to `CCN(CC)c1ccc(/C=N/Nc2nc(C)cc(=O)[nH]2)cc1`, the inhibition is 46.4% (active).

Take `O=C(c1ccc(F)cc1)c1cn(Cc2ccc(F)cc2)c2cc3c(cc2c1=O)OCCO3`: the inhibition was 4.1%. On to `Cc1c(C(=O)Nc2ccccc2)sc2nc3n(c(=O)c12)CCCCC3`, for which the inhibition was 10.4%. In the case of `Cc1ccccc1-n1nc(SCC(=O)O)sc1=S`, the inhibition was 3.4%.

Regarding `COc1cc(SC)ccc1C(=O)NCCOc1ccccc1Cl`, the inhibition is -8.5%.

Take `CCCCC(O)(CCCC)C(=O)NN(C(=O)CCl)c1ccccc1`: the inhibition is 2.7%.

On to `Cc1ccc(Nc2ccccc2N)cc1`, for which the inhibition was 69.5% (active). The value for `N#Cc1nc(-c2ccc(OCc3ccccc3)cc2)oc1NCCCN1CCOCC1` was 14.7%.

In the case of `O=C(c1cc(-c2cccs2)on1)N1CCCCC1`, the inhibition was 24.7%. Take `CCOc1cccc(/C=C/c2ccc3ccccc3n2)c1OC(C)=O`: the inhibition is 58.6% (active). As to `COc1cccc(CNC(=O)CCC2CCCN(Cc3ccc(OC(F)F)cc3)C2)c1` (centres undefined), the inhibition is 13.3%.

`COc1ccc(NC(=O)CSc2nc(C)cs2)cc1`: the inhibition is 10.5%.

In the case of `OCCn1c(-c2ccccc2)csc1=Nc1ccccc1`, the inhibition was 46.5% (active). In the case of `O=C(CSc1nc2[nH]ncc2c(=O)n1-c1ccccc1)N1CCCc2ccccc21` it was -21.2%; in that of `CN(C)S(=O)(=O)c1cccc(NC(=S)N/N=C/C(=O)c2ccccc2)c1`, 8%; in that of `COc1cc2c(cc1O)[C@H](Cc1ccc(Oc3cc(C[C@@H]4NCCc5cc(OC)c(O)cc54)ccc3O)cc1)NCC2`, -0.3%.

As to `O=C(CCc1ccccc1)NCCc1cccs1`, the inhibition is 4.7%. In the case of `Cc1cc(C2=NNC(=Nc3ccc(S(=O)(=O)N4CCOCC4)cc3)SC2)c(C)n1CC1CCCO1` (centres undefined) it was -0.3%; in that of `COC(=O)c1sc(NC(=O)c2ccc(OC)cc2OC)nc1C`, 86% (active); in that of `CCN(CCCNC(=O)CSc1cc(=O)n(C)c2cc(Cl)ccc12)Cc1ccccc1`, 5.2%. In the case of `Brc1ccc(-c2csc(N/N=C/c3ccc4c(c3)OCO4)n2)cc1`, the inhibition is 5%. `CC(C)CNC(=O)CC(NCC(C)C)C(=O)O` (centres undefined): the inhibition is 17.2%. As for `CCOC(=O)N1CCC(NC(=O)C(NS(=O)(=O)c2ccc3c(c2)CCN3C(=O)CC)C(C)C)CC1` (centres undefined), the inhibition is 8.6%. As for `OCCNCc1cccc(OCc2ccccc2Cl)c1`, the inhibition was -9.4%. Turning to `O=C(CC(=O)Nc1ccc(Cl)c(Cl)c1)N/N=C/c1ccc(O)cc1`, the inhibition was -5%.

`CCOc1ccc(N2C(=O)Nc3ccccc3C2(O)C(=O)NCc2ccco2)cc1` (centres undefined): the inhibition is 4.6%. As for `OCCC1CN(Cc2ccc(Oc3ncccn3)cc2)CCN1CCc1ccccc1` (centres undefined), the inhibition is 4.1%. On to `COC(=O)Cc1ccc(NC(=S)NCc2ccco2)cc1`, for which the inhibition is 2.5%.

For `Cc1ccc(Nc2nnc(SCc3ccccc3)s2)cc1`, the inhibition was -15.7%. Turning to `O=C1N/C(=C/c2cccs2)C(=O)N1Cc1ccc(F)cc1`, the inhibition was -0.7%. `CC(C)(CNC(=O)c1ccc(Cl)c(S(=O)(=O)N2CCc3ccccc3C2)c1)N1CCOCC1`: the inhibition is 49.5% (active). Turning to `O=C(O)CCc1nc2cc(Cl)ccc2n(Cc2ccccc2)c1=O`, the inhibition is 2.8%. In the case of `CCN(CC)C(=O)c1ccc(O)c(OC)c1` it was -3%; in that of `Cc1nc(CNS(=O)(=O)c2ccc(Oc3ccccc3)cc2)cs1`, 54% (active).

`Cc1cc(C)c2c(n1)sc1c(=O)n(-c3ccccc3)c(=O)[nH]c12`: the inhibition was 1.2%.

With `Cc1csc(NC(=O)Nc2ccccc2[N+](=O)[O-])n1`, the inhibition was -24.9%.

`COc1ccc(C2=NOC(COC(=O)c3ccc4ccccc4n3)C2)cc1` (centres undefined): the inhibition was -2.7%. For the compound `COc1ccc(/C=C/C(=O)c2ccc(NS(=O)(=O)c3ccc(C)cc3)cc2)cc1O`, the inhibition was -5.1%. For the compound `CN1CCN(c2ccc(NC(=O)c3ccc4c(c3)OCCO4)cc2Cl)CC1`, the inhibition was -19.1%. Regarding `Cn1cnnc1Sc1ccc(CN2CCN(C3CCCC3)C(CCO)C2)o1` (centres undefined), the inhibition is -6.5%. Turning to `COc1ccc(S(=O)(=O)Nc2ccc3oc(C)c(C(C)=O)c3c2)cc1`, the inhibition is 46% (active).

For the compound `CC(C)CC(=O)N/C(N)=N/c1nc2ccccc2s1`, the inhibition is 47% (active). Turning to `CCCc1ccc(-c2csc(NC(=O)Cc3cccs3)n2)cc1`, the inhibition is 43.7% (active). As to `O=C(Nc1ccccc1)c1ccc2c(c1)OCO2`, the inhibition is 18.6%. Turning to `O=C(NCC1COc2ccccc2O1)C1(c2ccccc2)CCCC1` (centres undefined), the inhibition is 9.6%. `COc1ccc(Nc2ncc(F)c(N3CCOCC3)n2)cc1`: the inhibition was 50.7% (active). Take `Cn1c(SCC(=O)N2CCCc3ccccc32)nc2ccccc2c1=O`: the inhibition was 62.3% (active). Regarding `CCc1ccc(CN(C)Cc2nc(Cc3ccccc3)no2)nc1`, the inhibition was -2.9%.

As to `O=C(N/N=C/c1ccc([N+](=O)[O-])o1)c1cn(-c2ccccc2)nc1-c1ccc(F)cc1`, the inhibition was 25%. The value for `O=c1oc2ccccc2cc1-c1cn(-c2ccccc2)c(=S)[nH]1` was 108% (active). In the case of `COCCC(=O)Nc1ccc2c(c1)CN(C(=O)CCOC)CC2` it was -5.3%; in that of `O=c1c2ccccc2c(-c2ccccc2)nn1-c1ccccn1`, 4.6%; in that of `Cc1ccccc1NC(=O)CN1C(=O)N/C(=C\c2cccn2-c2cccc(C(=O)O)c2)C1=O`, 6%. In the case of `Fc1ccc2[nH]c3c(N4CCSCC4)ncnc3c2c1` it was 22.8%; in that of `COc1cccc2sc(NNC(=O)c3nc4ccccc4s3)nc12`, -23.2%; in that of `CN(C)CCNC(CC(=O)Nc1ccc(Cl)c(Cl)c1)C(=O)O` (centres undefined), 5.8%. In the case of `Cc1ccc(Cn2ccc(NC(=O)c3cc(C(C)C)on3)n2)cc1`, the inhibition is 15.3%. Consider `Cc1ccc(S(=O)(=O)NCc2csc(C)n2)c(C)c1`, for which the inhibition is -8.4%.

Consider `CCOC(=O)NN1C(=O)c2ccccc2NC1c1cccc(O)c1` (centres undefined), for which the inhibition is -10%.

With `O=C(NCCOc1ccccc1)c1ccccc1`, the inhibition is 20.1%. For `CN(CCc1ccccn1)C(=O)CCC1CCCN(Cc2ccccc2OC(F)F)C1` (centres undefined), the inhibition is 4.3%.

With `O=C(O)c1ccccc1-c1ccccc1C(=O)NCc1cccnc1`, the inhibition was -4.3%. On to `CCc1cc2c(SCC(=O)Nc3ncc(Cl)c(C)c3Cl)ncnc2s1`, for which the inhibition is -5.3%. For `CC(=O)Nc1cccc(C(=O)Nc2nc(C)cs2)c1`, the inhibition was 10.2%. The value for `CN(c1ccc(OCC(=O)OCC(=O)Nc2cccc([N+](=O)[O-])c2)cc1)S(=O)(=O)c1ccc(F)cc1` was 5.5%; that for `O=C(C/C(=N\NC(=O)c1ccccc1Br)C(F)(F)F)c1cccs1` was -8.2%; that for `CC(C)(C)NCCCOc1ccc(Cl)cc1C(C)(C)C` was -0.4%.

As to `Cc1c(C(=O)O)nnn1-c1nonc1N`, the inhibition is -8.4%. With `O=C(N/N=C/C=C/c1ccco1)c1cccs1`, the inhibition was -6.8%. As to `CCOC(=O)CSc1nc(C)cc2c1C(=O)OC2`, the inhibition was -1%.

Turning to `CCOc1ccc(OCc2cccc(C(=O)N(CC)CC)c2)cc1`, the inhibition is 70.7% (active).

Regarding `CCn1c(NC(=O)c2nn(C)cc2Br)nc2ccccc21`, the inhibition is 5.2%.

As for `NC(=O)COC(=O)/C=C/c1ccc2ccccc2n1`, the inhibition was -0.2%. On to `NC1=NC(=O)S/C1=C\c1ccc(O)cc1`, for which the inhibition was 3.3%.

In the case of `CCOc1ccc(C(CC(=O)O)n2cnnn2)cc1OC` (centres undefined), the inhibition was 17.4%.

Turning to `Clc1ccc2nc(CSc3ccccc3)cn2c1`, the inhibition is 62.7% (active). `COc1ccc(NS(=O)(=O)c2ccc(NC(C)=O)cc2)cc1OC`: the inhibition is 47.9% (active). In the case of `O=C1NC(=Nc2ccc(Cl)cc2)SC1Cc1cccc(Cl)c1Cl` (centres undefined), the inhibition was 0.2%.

As for `c1ccc(-c2noc(-c3cccs3)n2)nc1`, the inhibition is 43.8% (active). With `Cc1ccc2c(=O)oc(N(C)C)nc2c1`, the inhibition is -6.4%.

For `O=c1c2ccccc2nc2n1C1(CCCCC1)Cc1ccccc1-2`, the inhibition is -3.8%. In the case of `O=C(Cn1cnc2ccccc21)N/N=C/c1ccco1` it was 1.9%; in that of `O=c1c2ccccc2nc2n1C(CSc1ccc(F)cc1)CN2` (centres undefined), -2.2%; in that of `Cc1cc(N2CCN(Cc3ccc4c(c3)OCO4)CC2)n2ncnc2n1`, -1.7%. Regarding `CCCOc1ccc(C(=O)NCCc2ccccc2)cc1`, the inhibition was 50.3% (active). As to `C/C(=N\NC(=O)CNC(=O)C(c1ccccc1)c1ccccc1)c1ccc(C)cc1`, the inhibition is -6.9%.

For `Cc1cc(CNC(=O)c2cccc([N+](=O)[O-])c2)c2ccccc2n1`, the inhibition was 12.3%. The value for `CCOc1ccccc1NC(=O)c1cccnc1` was 6%. Take `Cc1ccc(NC(=O)Nc2ccccc2)c(Br)c1`: the inhibition is 16.3%. For `c1ccc2[nH]c(-c3nc4ccccc4[nH]3)nc2c1`, the inhibition was 44.2% (active). The value for `Cc1ccc(-c2nc3ccccc3[nH]2)cc1N` was -19.1%; that for `Cc1ccc(-c2cn(S(=O)(=O)c3cccc([N+](=O)[O-])c3)nc2N)cc1` was 12.3%; that for `Cc1ccccc1CSCCNC(=O)c1ccc(Cl)c(S(=O)(=O)N2CCOCC2)c1` was 4.2%.

On to `CC(C)(C)c1ccc(Oc2ccc(N)cc2)cc1`, for which the inhibition was 76.2% (active). As to `Cc1ccc(-c2csc(NC(=O)c3cccs3)n2)cc1`, the inhibition was 12.6%. In the case of `COc1cc(NS(=O)(=O)c2ccc(NC(C)=O)cc2)cc(OC)c1`, the inhibition is 38%.

On to `O=C(N/N=C/c1ccccc1O)/C(=C/c1ccccc1)CCO`, for which the inhibition is 3.8%. `CC(C)Oc1ccc(CCc2nnc(SCC(=O)O)n2-c2ccccc2)cc1`: the inhibition is 13.3%. In the case of `O=C1CCCN1CCCNc1ncnc2c1[nH]c1ccccc12` it was -56.6%; in that of `Cc1ccc(NC(=O)Cn2nc(C)c3ccccc3c2=O)c(C)c1`, 9.7%; in that of `CN(c1ccc2nc3ccccc3c(=O)n2n1)C1CCCCC1`, 105% (active). Consider `Cc1cc(C)c2[nH]c(=O)c(CN(Cc3ccccc3)C(=S)NCCCN(C)C)cc2c1`, for which the inhibition is -4.1%. For `COc1ccc(C(=O)Nc2ccc(S(=O)(=O)NC(C)C)cc2)cc1`, the inhibition is -0.4%.
